Bioassay records: PubChem, several laboratories
PLAP act – human PLAP activation; purified PLAP enzyme, luminescent substrate read-out; hits give high values; activation fold at 20 µM; 96,000 compounds, 1.2% hits; AID 696; in the data active = activation fold above about 2
BAP1 block – blocks human BAP1 ubiquitin-AMC hydrolysis | Q92560 | recombinant BAP1, Ub-AMC hydrolysis fluorescence kinetic; hits give low values | calls only at 20 µM | 72,000 compounds, 0.48% hits | AID 436;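 active = activity remaining at or below 50% of control, provided the compound also passes the data quality filters; inactive = the rest, including low values that fail the filters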
Target sequence (Q92560 whole entry, looked up): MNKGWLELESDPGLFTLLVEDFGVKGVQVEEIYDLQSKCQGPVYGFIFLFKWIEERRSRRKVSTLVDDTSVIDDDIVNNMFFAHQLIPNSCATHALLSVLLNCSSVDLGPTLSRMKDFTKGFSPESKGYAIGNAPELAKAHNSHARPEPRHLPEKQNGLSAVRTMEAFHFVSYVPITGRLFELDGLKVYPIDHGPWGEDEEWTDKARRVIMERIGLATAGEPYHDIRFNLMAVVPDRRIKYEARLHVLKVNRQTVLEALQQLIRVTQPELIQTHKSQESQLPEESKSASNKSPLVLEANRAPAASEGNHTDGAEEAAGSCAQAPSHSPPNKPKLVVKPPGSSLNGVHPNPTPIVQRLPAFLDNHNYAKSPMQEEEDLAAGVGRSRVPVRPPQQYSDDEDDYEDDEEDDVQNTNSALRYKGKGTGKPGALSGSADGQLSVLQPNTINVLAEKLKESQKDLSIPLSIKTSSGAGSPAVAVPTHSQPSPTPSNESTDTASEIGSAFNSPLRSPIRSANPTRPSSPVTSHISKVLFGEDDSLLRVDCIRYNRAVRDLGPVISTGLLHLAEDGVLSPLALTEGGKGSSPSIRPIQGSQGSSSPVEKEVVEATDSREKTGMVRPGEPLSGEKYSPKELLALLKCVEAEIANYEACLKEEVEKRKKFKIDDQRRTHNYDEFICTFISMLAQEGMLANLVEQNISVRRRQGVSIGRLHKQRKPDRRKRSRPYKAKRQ
DUSP1 inh – human dual specificity phosphatase 1 inhibition; AID 374; 65,000 compounds, 0.15% hits; P28562; inhibition, %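 (compounds tested at a single concentration somewhere between 10 and 100 µM)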; recombinant MKP-1, OMFP hydrolysis fluorescence;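 active = inhibition above about 50%, limit read from the data; inconclusive = inhibition over screen mean plus 3 SD, below that limit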
HePTP inh – blocks human HePTP tyrosine phosphatase; P35236; recombinant HePTP phosphatase activity, OD absorbance; inhibition, % at 20 µM; 110,000 compounds, 0.64% hits; in the data active = inhibition above about 50%; inconclusive = no clear call, values can overlap the other calls
Cdc25B inh – inhibitors of human Cdc25B phosphatase; recombinant Cdc25B, OMFP fluorescence Ex485/Em525; 65,000 compounds, 0.1% hits; inhibition, %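 (compounds tested at 10 µM final in the well)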; in the data active = inhibition above about 50%
BAP1 inh confirm – BAP1 (human) enzyme inhibition, confirmed. % of control activity, % at 20 µM. purified BAP1, Ub-ethyl ester hydrolysis, HPLC; hits give low values. 310 compounds, 8% hits. shares compounds with BAP1 block;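 active = percent of control activity at or below 60%; inconclusive = HPLC trace unusable from injection failure or solvent front hiding peaks; inactive = the rest, plus ubiquitin peak ratio over a set limit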
Of the large screens only hits and unclear results are named; the others gave an inactive call (follow-up assays come after a bar, where shown). In the library only some 1.4% were active in any assay of this set; here they are far more common.

O=C(O)Cn1cc(C(=O)c2cccs2)c2ccccc21	BAP1 block active | BAP1 inh confirm inactive
O=C(Nc1ccccn1)c1cc(S(=O)(=O)N2CCOCC2)ccc1Cl	none (no result: PLAP act, BAP1 block, DUSP1 inh, Cdc25B inh)
Cc1ccsc1C1C2=C(CC(C)(C)CC2=O)OC2=C1C(=O)CC(C)(C)C2	none (no result: PLAP act, DUSP1 inh, HePTP inh, Cdc25B inh)
O=C(c1ccco1)[C@@H]1[C@@H]2C(=O)N(c3ccc(Br)cc3)C(=O)[C@@H]2C2c3ccccc3C=CN21 (stereo partly specified)	BAP1 block active | BAP1 inh confirm inactive
O=C(Nc1ccc(Cl)c(Cl)c1)N1CCN(C(c2ccccc2)c2ccccc2)CC1	none (no result: PLAP act, BAP1 block, DUSP1 inh, Cdc25B inh)
COc1ccccc1NC(=O)c1cnn(-c2ccccc2)c1NC(C)=O	none (no result: PLAP act, BAP1 block, DUSP1 inh, Cdc25B inh)
CCOC(=O)C1CCN(c2nc3cc(OC)ccc3cc2C#N)CC1	BAP1 block active | BAP1 inh confirm inactive
O=C(O)CN1C(=O)/C(=C\c2ccc(Cl)c(Cl)c2)SC1=S	none (no result: PLAP act, BAP1 block, DUSP1 inh, Cdc25B inh)
Cc1cccn2c(=O)c3cc(C(=O)N4CCc5ccccc54)n(C)c3nc12	BAP1 block active (no result: PLAP act) | BAP1 inh confirm inactive
CC1(C)CC(=O)c2cc(C(=O)NC3CCSC3=O)c(=O)n(-c3ccccc3)c2C1 (stereo unspecified)	BAP1 block active | BAP1 inh confirm inactive
COc1cc(OC)nc(NC(=O)CSc2nc3ccccc3o2)n1	BAP1 block active | BAP1 inh confirm inactive
CCCc1ccc(Oc2cn[nH]c2-c2ccc(O)c(C)c2O)cc1	PLAP act 2.2, BAP1 block active | BAP1 inh confirm 58.8
C=CCN1C(=O)/C(=C\c2ccc(O)cc2)C(=O)NC1=S	none (no result: PLAP act, BAP1 block, DUSP1 inh, Cdc25B inh)
CCOc1cc2[nH]c(=O)n(Cc3cccc(OC)c3)c(=O)c2cc1OCC	BAP1 block active | BAP1 inh confirm inactive
COc1ccc(NC(=O)c2ccc(C)c([N+](=O)[O-])c2)cc1	none (no result: PLAP act, BAP1 block, DUSP1 inh, Cdc25B inh)
CCCC(=O)C1=C(O)C(C(=O)OC)C(C)(C)C/C1=N\c1nc2ccccc2[nH]1 (stereo unspecified)	none (no result: PLAP act, BAP1 block, DUSP1 inh, Cdc25B inh)
COc1ccc(NC(=O)c2c(NC(=O)CNCc3ccco3)sc3c2CCC3)c(OC)c1	BAP1 block active | BAP1 inh confirm inconclusive
CCc1nc(N2CCCC(C)C2)c2oc3ccccc3c2n1 (stereo unspecified)	BAP1 block active | BAP1 inh confirm inactive
CCC(C)Sc1nc2c(cnn2-c2ccc(C)c(C)c2)c(=O)[nH]1 (stereo unspecified)	none
COC(=O)/C=C(\C)NC(=O)c1ccc(F)cc1	none (no result: BAP1 block, DUSP1 inh, HePTP inh, Cdc25B inh)
CC(C)Cn1cc(C(=O)N2CCN(c3ccccn3)CC2)c2c3ccccc3n(C)c2c1=O	BAP1 block active | BAP1 inh confirm inactive
CN(C)Cc1nc2c(c(=O)[nH]1)C1(CCCCC1)Cc1ccccc1-2	none
COc1cccc(C2C(C#N)=C(N)OC3=C2C(=O)CC(c2ccco2)C3)c1OCc1ccc(F)cc1 (stereo unspecified)	BAP1 block active | BAP1 inh confirm inactive
CC(C(=O)O)N1C(=O)/C(=C\c2ccc(F)cc2)SC1=S (stereo unspecified)	none (no result: PLAP act, BAP1 block, DUSP1 inh, Cdc25B inh)
COc1ccccc1C(=O)Nc1c(F)c(F)c(F)c(F)c1F	none (no result: PLAP act, BAP1 block, DUSP1 inh, Cdc25B inh)
Cc1ccc(Cl)cc1N1CCN(C(c2ccc(C#N)cc2)c2nnnn2C2CCCC2)CC1 (stereo unspecified)	BAP1 block active | BAP1 inh confirm inactive
COc1cccc(-c2csc(N3CCN(S(=O)(=O)c4ccc(F)cc4)CC3)n2)c1	BAP1 block active | BAP1 inh confirm inactive
Cc1cccc(/C(N)=N/OC(=O)c2cccc(Br)c2)c1	none (no result: PLAP act, BAP1 block, DUSP1 inh, Cdc25B inh)
O=C(Nc1nc(-c2nc3ccccc3s2)cs1)c1ccc(S(=O)(=O)N2CCOCC2)cc1	BAP1 block active | BAP1 inh confirm inactive
CCOc1ccc(N2Cc3ccccc3C2)cc1	BAP1 block active | BAP1 inh confirm inactive
COc1ccc(C2CC(=O)N3CN(c4ccc(C)c(Cl)c4)CSC3=C2C#N)cc1OC (stereo unspecified)	BAP1 block active | BAP1 inh confirm inconclusive
CCCN(CCC)C(=O)c1ccccc1NC(=O)c1cccs1	none (no result: PLAP act, BAP1 block, DUSP1 inh, Cdc25B inh)
CCOC(=O)c1c(NC(=O)CNCc2ccccc2)sc2c1CCCCC2	none (no result: PLAP act, BAP1 block, DUSP1 inh, Cdc25B inh)
O=C(CCN1C(=O)/C(=C/c2cccs2)SC1=S)Nc1nc2ccccc2s1	none (no result: PLAP act, BAP1 block, DUSP1 inh, Cdc25B inh)
CSc1nc2c(cnn2-c2ccc(C)c(C)c2)c(=O)[nH]1	BAP1 block active | BAP1 inh confirm inconclusive
CCC(C)C(=O)Nc1nnc(-c2cccs2)s1 (stereo unspecified)	BAP1 block active | BAP1 inh confirm inactive
Cc1ccc(NC(=O)N2CCC(C(=O)NCCC3=CCCCC3)CC2)cc1	BAP1 block active | BAP1 inh confirm inactive
O=C(CC(c1ccccc1)c1ccccc1)Nc1nncs1	none (no result: PLAP act, BAP1 block, DUSP1 inh, Cdc25B inh)
O=C(Nc1ccc(F)cc1F)c1cc2n(n1)C(C(F)(F)F)C1CCCCC1N2 (stereo unspecified)	BAP1 block active | BAP1 inh confirm inactive
O=C(c1cccs1)c1ccc(-c2cccs2)s1	BAP1 block active | BAP1 inh confirm inactive
COc1ccc(Oc2c(-c3ccc(O)cc3O)n[nH]c2C)cc1	none
CCOC(=O)C1Cn2c(nc3c(c2=O)C(C)(C)Cc2ccccc2-3)S1 (stereo unspecified)	none
COC(=O)[C@H](CCSC)NC(=O)Nc1ccc(OC)cc1OC	none (no result: BAP1 block, DUSP1 inh, HePTP inh, Cdc25B inh)
Cc1cccc(-n2c(=O)[nH]c3c(C(N)=O)nc(-c4ccccc4Cl)nc32)c1	BAP1 block active | BAP1 inh confirm inactive
CCOC(=O)CSCCOc1ccc(C=C2C(=O)NC(=S)NC2=O)cc1OC	none (no result: PLAP act, BAP1 block, DUSP1 inh, Cdc25B inh)
CC(C)C(=O)NS(=O)(=O)c1ccc(NC(=O)c2ccccc2Cl)cc1	none (no result: PLAP act, BAP1 block, DUSP1 inh, Cdc25B inh)
O=C1[C@H]2[C@@H](C(=O)N1c1cc(Cl)cc(Cl)c1)[C@]1(C(=O)Nc3ccccc31)N1CCC[C@@H]21	BAP1 block active | BAP1 inh confirm inactive
Cc1cc(C)c2c(NCSCc3ccccc3)c(C#N)sc2n1	none (no result: PLAP act, BAP1 block, DUSP1 inh, Cdc25B inh)
CC1=C(C(=O)OCCOC(C)C)C(c2ccccc2Cl)NC(=O)N1 (stereo unspecified)	none (no result: PLAP act, BAP1 block, DUSP1 inh, Cdc25B inh)
CC1Cc2ccccc2N1C(=O)c1cc2c(=O)n3ccccc3nc2n1C (stereo unspecified)	BAP1 block active | BAP1 inh confirm inactive
Cc1ccccc1OCC(=O)Nc1cccc(NC(=O)c2cccc(Cl)c2)c1	none (no result: PLAP act, BAP1 block, DUSP1 inh, Cdc25B inh)
CCOC(=O)c1sc(NC(=O)c2noc3c2CCCC3)c(C(=O)OCC)c1C	BAP1 block active (no result: PLAP act) | BAP1 inh confirm inactive
COc1ccc(Br)cc1C(=O)Nc1ccc(-c2nc3ncccc3o2)cc1	none (no result: PLAP act, BAP1 block, DUSP1 inh, Cdc25B inh)
COc1ccccc1OCc1ccc(C(=O)n2nc(C)c(Cl)c2C)o1	BAP1 block active | BAP1 inh confirm inactive
CC(C)Oc1ccc(NC(=O)CSc2nc3ccccc3s2)cc1	none (no result: PLAP act, DUSP1 inh, Cdc25B inh)
Cc1cc(CN2CCOCC2)oc1C(=O)O	none (no result: PLAP act, BAP1 block, DUSP1 inh, Cdc25B inh)
Cc1ccc(-n2ncc3c(=O)n(CC(=O)Nc4cccc(Cl)c4)cnc32)cc1C	BAP1 block active | BAP1 inh confirm inactive
Cc1sc2nc(CN3CCOCC3)nc(N3CCC(C(N)=O)CC3)c2c1C	none (no result: PLAP act) | BAP1 inh confirm inactive
Cc1ccc(NC(=O)N2CCCC2C(=O)NCCC2=CCCCC2)cc1 (stereo unspecified)	none
